Activity calls are given as the source filed them.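 How the source made its calls, unless noted: active means compounds lowering colon cancer cell viability after pretreatment blocking the GSK3B kinase; inactive means the rest.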 Starred links: 1 amine or outer side, 2 acyl side, 3 side chain; linkers in the order of their positions; H or OH if unused. Positions of bridges follow the written chain, without caps; N, C: chain ends. Non-standard residues stand in square brackets, D forms with d. Residues, ends and D or L forms follow the SMILES beside them. ξ: configuration not given here. *: point of attachment. ΔAla(3-NHCONH2) = NC(=O)NC=C(N)C(=O)O; X1 = NC1=NCCC(C(N[*:1])C(=O)[*:2])N1; ξβ3hOrn = NCCCC(N)CC(=O)*; Dap = NC[CH](N)C(=O)O
Tests used:
[1] = Wnt pathway potentiators raising nuclear beta-catenin – imaging, WNT3A-conditioned medium, mouse C2C12, NPC library, primary screen (AID 1117326; in the data active means nuclear beta-catenin stimulation mostly above about 4.2%, no sharp cut-off; inactive means mostly below about 10%; further: reference of the scale not given here); settings: stronger effect = higher value
[2] = stimulators of insulin release from INS-1E, primary screen, cell-based, 5 mM glucose, NPC library (AID 1117329;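 active means compound raises insulin release from rat beta cells at 5 mM glucose, no numeric limit stated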; further: reference of the scale not given here); settings: rat INS-1E insulin secretion, at 10 µM, stronger effect = higher value
[3] = growth inhibition of GSK3B-pretreated HCT116 cells – cell-based, CellTiter-Glo, 0.2 to 20 µM (AID 1117336); settings: HCT116 viability after GSK3B inhibitor, at 20 µM, stronger effect = higher value
[4] = inhibition of endothelial tube formation, primary screen, imaging, VEGF stimulated, CD31 staining, tube area, NPC library (AID 1117340;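 active means compound that reduces growth-factor-driven endothelial tube area in a mixed cell culture, no cutoff stated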); settings: VEGF-stimulated ADSC/ECFC co-culture, at 10 µM, stronger effect = higher value
[5] = GLP1 release stimulators, primary, NCI-H716, NPC library (AID 1117341;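 active means compound raises GLP1 secretion from the human gut endocrine cells, with no numeric limit stated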; further: reference of the scale not given here); settings: NCI-H716 cells, at 10 µM, stronger effect = higher value
[6] = HCT116 colon cancer cell growth inhibition, primary screen, CellTiter-Glo luminescence, NPC library (AID 1117342;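 active means compounds that lower survival of HCT116 colon cancer cells in the luminescence readout, no numeric limit stated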); settings: at 20 µM (top of the series)
[7] = reduced SW480 viability measured with CellTiter-Glo, NPC library, primary (AID 1117343;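 active means compounds that lower viability of the colon cancer cells in the luminescence readout, with no numeric limit stated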); settings: CellTiter-Glo luminescence; at 20 µM (top of the series)
[8] = NPC library primary testing for decreased DLD-1 cell viability via CellTiter-Glo (AID 1117346;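 active means compounds that lower survival of DLD-1 colon cancer cells in the luminescence readout, no cutoff given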); settings: DLD-1 viability, CellTiter-Glo luminescence; at 20 µM (top of the series)

Compound | nuclear beta-catenin stimulation ([1]; at 10 µM) | nuclear beta-catenin stimulation ([1]; stimulation, at 2 µM) [%] | insulin secretion stimulation [2] | viability decrease [3] | tube area decrease [4] | GLP1 secretion stimulation [5] | inhibition of viability [6] | viability decrease (inhibition) [7] | viability decrease (inhibition) [8]
O=c1[nH]sc2cc(Cl)ccc12 | 15.5% (inactive) | 7.8 | -2.7% (inactive) | 58.1% (active) | 89.7% (active) | 45% (active) | 20.5% (inactive) | 157% (active) | 63.5% (active)
Cc1oc(-c2ccccc2)nc1CCC(=O)c1ccc(CC2SC(=O)NC2=O)cc1 (stereo unspecified) | 3.2% (inactive) | -0.4 | 3.5% (inactive) | 97.3% (active) | 9.6% (inactive) | 12.7% (inactive) | 95.4% (active) | 120% (active) | 96.5% (active)
CC(=O)Nc1ccc(S(=O)(=O)Nc2cc(C)on2)cc1 | 1.7% (inactive) | 0.3 | 0.5% (inactive) | -7% (inactive) | -15.5% (inactive) | 0.1% (inactive) | 0.8% (inactive) | -14.4% (inactive) | 2% (inactive)
CCCC(=O)O[C@]1(C(=O)CC)CC[C@H]2[C@@H]3CCC4=CC(=O)CC[C@]4(C)[C@H]3[C@@H](O)C[C@@]21C | -0.2% (inactive) | 1.5 | 6.6% (inactive) | 12.1% (inactive) | -2.7% (inactive) | 5.3% (inactive) | 18.1% (inactive) | 35.2% (inactive) | 25.5% (inactive)
COc1ccc(CCC(C)=O)cc1 | 0.1% (inactive) | 2.7 | 0.3% (inactive) | -3.4% (inactive) | -21% (inactive) | -3.2% (inactive) | -0.8% (inactive) | -0.7% (inactive) | -19.4% (inactive)
CC(C)=CCCC(C)=CCCC(C)=CCCC(C)=CCC1=C(C)C(=O)c2ccccc2C1=O | -0.4% (inactive) | 0 | 0.5% (inactive) | 27.6% (inactive) | 3.6% (inactive) | -0.8% (inactive) | 37.8% (inactive) | 12.3% (inactive) | 11.1% (inactive)
O=C(O)CNC(=O)c1ccccc1 | 1.3% (inactive) | 1.4 | -1.9% (inactive) | -9.35% (inactive) | -7.6% (inactive) | 4% (inactive) | -1.6% (inactive) | 24.7% (inactive) | 2.1% (inactive)
COC(=O)[C@H]1[C@H]2C[C@@H]3c4[nH]c5cc(OC)ccc5c4CCN3C[C@H]2C[C@@H](OC(=O)/C=C/c2ccc(O)c(OC)c2)[C@@H]1OC | 74.6% (active) | 3.6 | 0.4% (inactive) | 91.8% (active) | 21% (inactive) | 0.1% (inactive) | 85% (active) | 142% (active) | 102% (active)
N[C@@H](Cc1cc(I)c(O)c(I)c1)C(=O)O | 15% (inactive) | 3.2 | -1% (inactive) | -3.6% (inactive) | 26.5% (inactive) | -3.4% (inactive) | 3.4% (inactive) | 24.1% (inactive) | -15.2% (inactive)
CCCOC(C(=O)OC1CCN(C)CC1)(c1ccccc1)c1ccccc1 | 0.8% (inactive) | 1.5 | 0.3% (inactive) | 54.2% (active) | 19.1% (inactive) | 21.3% (active) | 84.8% (active) | 107% (active) | 57.7% (active)
CCCC(CCC)C(N)=O | -0.9% (inactive) | -1 | 2% (inactive) | 1.8% (inactive) | -17.7% (inactive) | 16.4% (inactive) | 16.3% (inactive) | 25.7% (inactive) | 22.3% (inactive)
C/C=C/c1ccc(O)c(OC)c1 | 9.7% (inactive) | 0.5 | -0.1% (inactive) | 2.5% (inactive) | -5.2% (inactive) | -3.8% (inactive) | 8.25% (inactive) | 51.6% (active) | 18.6% (inactive)
CC(C(O)c1ccccc1)N(C)CCOC(c1ccccc1)c1ccccc1 (stereo unspecified) | 4.3% (inactive) | 2.3 | 2.45% (inactive) | 77.3% (active) | 14.1% (inactive) | 7.4% (inactive) | 86.9% (active) | 133% (active) | 81.5% (active)
CCCCCCCCCCCCCCCCCCN(C)C | -0.6% (inactive) | -1.1 | 0.9% (inactive) | 1.2% (inactive) | -8% (inactive) | -0.1% (inactive) | 43.3% (inactive) | -27.7% (inactive) | -0.1% (inactive)
CCN1/C(=C/C=C/c2sc3ccccc3[n+]2CC)Sc2ccccc21 | 1.2% (inactive) | 7.5 | -0.5% (inactive) | 99.1% (active) | -349% (inactive) | -2.9% (inactive) | 98.8% (active) | 103% (active) | 102% (active)
CCC(=C(CC)c1ccc(OP(=O)(O)O)cc1)c1ccc(OP(=O)(O)O)cc1 | -1.3% (inactive) | 1.7 | -1.8% (inactive) | -26.4% (inactive) | 3.7% (inactive) | -1.8% (inactive) | -0.4% (inactive) | -2.6% (inactive) | 10.2% (inactive)
CCOc1c(N2CCOCC2)cnn(C)c1=O | -0.3% (inactive) | 4.4 | 1.5% (inactive) | -36.6% (inactive) | 4.1% (inactive) | 0.1% (inactive) | 11.2% (inactive) | 7.7% (inactive) | -14.1% (inactive)
CCCCNc1ccc(C(=O)OCCN(CC)CC)cc1 | 4% (inactive) | 1.7 | 7.25% (inactive) | 50.2% (active) | 19.5% (inactive) | 3.7% (inactive) | 81.8% (active) | 60.6% (active) | 88.7% (active)
Oc1ccccc1 | -0.4% (inactive) | 0.2 | -0.2% (active) | -6.9% (inactive) | -36.6% (inactive) | 0.5% (inactive) | -11.1% (inactive) | 42.7% (inactive) | 0.9% (inactive)
Cc1ccc(C(=O)Oc2ccc(C(O)CNC(C)(C)C)cc2OC(=O)c2ccc(C)cc2)cc1 (stereo unspecified) | 31.3% (inactive) | 1.1 | 4.5% (inactive) | 79.2% (active) | 107% (active) | -1.5% (inactive) | 75.9% (active) | 137% (active) | 102% (active)
CC(=O)Oc1ccc(C(=C2CCCCC2)c2ccc(OC(C)=O)cc2)cc1 | 0.2% (inactive) | 1.4 | -0.3% (inactive) | 109% (active) | 4.9% (inactive) | 7.4% (inactive) | 112% (active) | 130% (active) | 102% (active)
CCCCC(=O)OCC(=O)[C@H]1[C@H](C)C[C@H]2[C@@H]3C[C@H](F)C4=CC(=O)C=C[C@]4(C)[C@@]3(F)[C@@H](O)C[C@@]21C | -1.1% (inactive) | -1.4 | 13.7% (inactive) | -7.2% (inactive) | -11.7% (inactive) | 0.8% (inactive) | 17.1% (inactive) | -15.9% (inactive) | -9.9% (inactive)
Cc1[nH]cnc1C[C@H]1CCc2c(C)c3ccccc3n2C1=O | 9.2% (inactive) | 0.9 | -0.4% (inactive) | 57.2% (active) | 55% (active) | -2.3% (inactive) | 92.8% (active) | 69.2% (active) | 65.3% (active)
CC12C=CC(=O)C=C1CCC1C2C(O)CC2(C)C1CCC2(O)C(=O)COP(=O)(O)O (stereo unspecified) | 1.1% (inactive) | 0.6 | 1.5% (inactive) | -38.5% (inactive) | -3.4% (inactive) | -2% (inactive) | 1.57% (inactive) | -2.1% (inactive) | -14.4% (inactive)
CCCCCCCCCCCC(=O)[O][Sn]([CH2]CCC)([CH2]CCC)[O]C(=O)CCCCCCCCCCC | 75.9% (active) | 7.2 | 0% (inactive) | -72% (inactive) | 94.7% (active) | 49% (active) | 5.07% (inactive) | 133% (active) | 101% (active)
c1ccc2sc(SN3CCOCC3)nc2c1 | 0.5% (inactive) | 2.1 | -2.6% (inactive) | 2.05% (inactive) | 18.9% (inactive) | -0.9% (inactive) | -10.4% (inactive) | 110% (active) | 6.4% (inactive)
O=C(Nc1ccc(Br)cc1)c1cc(Br)c(Br)s1 | 24.1% (inactive) | -0.1 | 3.5% (inactive) | 99.8% (active) | 108% (active) | -2% (inactive) | 99.7% (active) | 102% (active) | 102% (active)
O=C(O)c1ccc(OCCCOc2ccc(C(=O)O)cc2)cc1 | 1.9% (inactive) | 0.7 | 3.2% (inactive) | -0.8% (inactive) | -2.8% (inactive) | -1.8% (inactive) | -0.8% (inactive) | 5.3% (inactive) | -6.3% (inactive)
NCCCC(N)CC(=O)NCC1NC(=O)C(CO)NC(=O)C(N)CNC(=O)C(C2CCN=C(N)N2)NC(=O)C(=CNC(N)=O)NC1=O (stereo not drawn) (H-[Dap]S[Dap](ξβ3hOrn)[ΔAla(3-NHCONH2)][X1]; lactam 1-C; configuration not given here) | 0.2% (inactive) | 1.8 | -0.9% (inactive) | 3.9% (inactive) | -1% (inactive) | -1.3% (inactive) | -22.2% (inactive) | -3.4% (inactive) | -12% (inactive)

From PubChem BioAssay
